Counter-ions that a name gives are not always drawn.
What was measured:
[1] = tested on: Vero E6 infected with SARS-CoV-2; test: morphology score (similarity to uninfected cells); higher = more like uninfected cells; conditions: 24 h
[2] = tested on: Vero E6 infected with SARS-CoV-2; test: SARS-CoV-2 infection rate relative to infected DMSO; higher = more infection, active = 60 or less; conditions: 24 h

## Oc1ccc(C2CNCCc3c2cc(O)c(O)c3Cl)cc1 (centres undefined) [fenoldopam] (10 µM)
[1]
  morphology score: 0.226
[2]
  SARS-CoV-2 infection rate: 95% (inactive)

## CC(C)c1ccc(CC(=O)N2CCC[C@@H](c3cccc(OC(C)(C)C(=O)O)c3)C2)cc1 (10 µM)
[1]
  morphology score: 0.109
[2]
  SARS-CoV-2 infection rate: 96% (inactive)

## Cc1nn(-c2ccccc2)c(C)c1/C=N/N1CCN(Cc2ccccc2)CC1 (10 µM)
[1]
  morphology score: 0.00911
[2]
  SARS-CoV-2 infection rate: 117% (inactive)

## C[C@]1(COc2ccc(N3CCC(Oc4ccc(OC(F)(F)F)cc4)CC3)cc2)Cn2cc([N+](=O)[O-])nc2O1 [delamanid] (10 µM)
[1]
  morphology score: -0.0971
[2]
  SARS-CoV-2 infection rate: 110% (inactive)

## Cc1cccc(C)c1NC(=O)C1CCCCN1C (centres undefined) [mepivacaine] (10 µM)
[1]
  morphology score: 0.171
[2]
  SARS-CoV-2 infection rate: 97.5% (inactive)

## Cc1cc(/C=C/C#N)cc(C)c1Nc1ccnc(Nc2ccc(C#N)cc2)n1 [rilpivirine] (0.833333 µM)
[1]
  morphology score: 0.136
[2]
  SARS-CoV-2 infection rate: 111% (inactive)

## CCCc1ncc(C[n+]2ccccc2C)c(N)n1 [amprolium] (10 µM)
[1]
  morphology score: -0.0897
[2]
  SARS-CoV-2 infection rate: 104% (inactive)

## N[C@H](C(=O)O)c1cc(O)no1 [ibotenic-acid] (10 µM)
[1]
  morphology score: -0.00755
[2]
  SARS-CoV-2 infection rate: 93% (inactive)

## COc1ccc(-c2coc3cc(O)ccc3c2=O)cc1 [formononetin] (10 µM)
[1]
  morphology score: 0.158
[2]
  SARS-CoV-2 infection rate: 106% (inactive)

## COc1cc2c(cc1OCCCN1CCCC1)N=C(N)C21CCC1 (10 µM)
[1]
  morphology score: 0.0229
[2]
  SARS-CoV-2 infection rate: 106% (inactive)

## CN(C)CCCN1c2ccccc2Sc2ccc(Cl)cc21 [chlorpromazine] (0.833333 µM)
[1]
  morphology score: 0.071
[2]
  SARS-CoV-2 infection rate: 98.5% (inactive)

## CC(C)(C)OC(=O)N[C@H]1CCCCC/C=C\[C@@H]2C[C@@]2(C(=O)NS(=O)(=O)C2CC2)NC(=O)[C@@H]2C[C@@H](OC(=O)N3Cc4cccc(F)c4C3)CN2C1=O [danoprevir] (10 µM)
[1]
  morphology score: -0.0154
[2]
  SARS-CoV-2 infection rate: 114% (inactive)

## CC[C@]12CCCN3CCc4c(n(c5ccccc45)[C@@](O)(C(=O)OC)C1)[C@@H]32 [vincamine] (10 µM)
[1]
  morphology score: 0.0512
[2]
  SARS-CoV-2 infection rate: 99% (inactive)

## CC1=CC[C@@H](C(C)(C)O)C[C@@H]1O [sobrepin] (10 µM)
[1]
  morphology score: -0.0987
[2]
  SARS-CoV-2 infection rate: 114% (inactive)

## N[C@@H](CS(=O)O)C(=O)O [L-cysteinesulfinic-acid] (10 µM)
[1]
  morphology score: -0.0506
[2]
  SARS-CoV-2 infection rate: 108% (inactive)

## CC(C)SC(=N)N [S-isopropylisothiourea] (10 µM)
[1]
  morphology score: 0.0211
[2]
  SARS-CoV-2 infection rate: 105% (inactive)

## Cn1c2cc([S+](C)[O-])sc2c2cnn(Cc3cccc(N)c3)c(=O)c21 (centres undefined) (10 µM)
[1]
  morphology score: 0.0427
[2]
  SARS-CoV-2 infection rate: 107% (inactive)

## CCS(=O)(=O)CCn1c([N+](=O)[O-])cnc1C [tinidazole] (10 µM)
[1]
  morphology score: 0.142
[2]
  SARS-CoV-2 infection rate: 108% (inactive)

## Cn1cc(-c2ccc3ncc(Cc4ccc5ncccc5c4)n3n2)cn1 (10 µM)
[1]
  morphology score: 0.442
[2]
  SARS-CoV-2 infection rate: 83% (inactive)

## C[N+]1(C)CCC(=C(c2ccccc2)c2ccccc2)CC1 [diphemanil] (10 µM)
[1]
  morphology score: -0.00596
[2]
  SARS-CoV-2 infection rate: 95.5% (inactive)

## O=c1ncccn1[C@@H]1O[C@H](CO)[C@@H](O)[C@H]1O [zebularine] (10 µM)
[1]
  morphology score: 0.0754
[2]
  SARS-CoV-2 infection rate: 104% (inactive)

## C[C@]12CC[C@@H]3c4ccc(OC(=O)N(CCCl)CCCl)cc4CC[C@H]3[C@@H]1CC[C@@H]2OP(=O)(O)O [estramustine-phosphate] (10 µM)
[1]
  morphology score: 0.0729
[2]
  SARS-CoV-2 infection rate: 100% (inactive)

## Cc1c(F)cccc1NC(=O)Nc1ccc(Cl)c(S(=O)(=O)[C@H]2CCCNC2)c1O [danirixin] (10 µM)
[1]
  morphology score: 0.19
[2]
  SARS-CoV-2 infection rate: 98% (inactive)

## CN1CC(=O)N=C1NC(=O)Nc1cccc(Cl)c1 [fenobam] (10 µM)
[1]
  morphology score: -0.115
[2]
  SARS-CoV-2 infection rate: 107% (inactive)

## C/C=C/c1cc(OC)c(OC)cc1OC [alpha-asarone] (10 µM)
[1]
  morphology score: 0.0292
[2]
  SARS-CoV-2 infection rate: 98.5% (inactive)

## CCN1C[C@H](C)n2c(c(O)c3c(=O)n(Cc4ccc(F)c(Cl)c4)nc(C(=O)NC)c32)C1=O (10 µM)
[1]
  morphology score: 0.0188
[2]
  SARS-CoV-2 infection rate: 97.5% (inactive)

## Oc1ccc(C(O)CNCCCCCCNCC(O)c2ccc(O)c(O)c2)cc1O (centres undefined) [hexoprenaline] (10 µM)
[1]
  morphology score: 0.0624
[2]
  SARS-CoV-2 infection rate: 116% (inactive)

## O=C1Cc2c([nH]c3ccc(Br)cc23)-c2ccccc2N1 [kenpaullone] (10 µM)
[1]
  morphology score: 0.533
[2]
  SARS-CoV-2 infection rate: 69.5% (inactive)

## CC1(C)O[C@H]2CC(=O)OC[C@]23[C@H]2CC[C@@]4(C)[C@H](c5ccoc5)OC(=O)[C@H]5O[C@]54[C@]2(C)C(=O)C[C@@H]13 [limonin] (10 µM)
[1]
  morphology score: 0.289
[2]
  SARS-CoV-2 infection rate: 103% (inactive)

## CC[C@@H](CO)NC(=O)[C@@H]1C=C2c3cccc4c3c(cn4C)C[C@H]2N(C)C1 [methysergide] (10 µM)
[1]
  morphology score: 0.0741
[2]
  SARS-CoV-2 infection rate: 110% (inactive)

## C#CCOC(=O)C1=CCCN(C)C1 [arecaidine-propargyl-ester] (10 µM)
[1]
  morphology score: 0.0331
[2]
  SARS-CoV-2 infection rate: 93.5% (inactive)

## COc1ccc2c(C)nc(Nc3nc(C)c(C)c(O)n3)nc2c1 [madrasin] (10 µM)
[1]
  morphology score: 0.0439
[2]
  SARS-CoV-2 infection rate: 107% (inactive)

## O=C(Nc1nc2cccc(-c3ccc(CN4CCS(=O)(=O)CC4)cc3)n2n1)C1CC1 [filgotinib] (10 µM)
[1]
  morphology score: 0.154
[2]
  SARS-CoV-2 infection rate: 97% (inactive)

## CNc1cc2[nH]c(=O)n(-c3ccc(NC(=O)NS(=O)(=O)c4ccc(Cl)s4)cc3)c(=O)c2cc1F [elinogrel] (10 µM)
[1]
  morphology score: 0.235
[2]
  SARS-CoV-2 infection rate: 87.5% (inactive)

## COc1ccc(S(=O)(=O)N2c3ccc(Cl)cc3[C@](O)(c3ccccc3Cl)[C@@H]2C(=O)N2CCC[C@H]2C(N)=O)cc1OC [relcovaptan] (10 µM)
[1]
  morphology score: -0.0372
[2]
  SARS-CoV-2 infection rate: 106% (inactive)

## CCc1ccc(C(=O)C(C)CN2CCCCC2)cc1 (centres undefined) [eperisone] (10 µM)
[1]
  morphology score: 0.374
[2]
  SARS-CoV-2 infection rate: 80% (inactive)

## O=c1oc2c(O)c(O)cc3c(=O)oc4c(O)c(O)cc1c4c23 [ellagic-acid] (10 µM)
[1]
  morphology score: 0.105
[2]
  SARS-CoV-2 infection rate: 94% (inactive)

## CCNC1=Nc2ccc(Cl)cc2C(C)(c2ccccc2)O1 (centres undefined) [etifoxine] (10 µM)
[1]
  morphology score: 0.159
[2]
  SARS-CoV-2 infection rate: 106% (inactive)

## C[C@]12CC[C@H](O)C[C@H]1CC[C@@H]1[C@@H]2CC[C@]2(C)[C@@H](C3=CC(=O)OC3)CC[C@]12O [digitoxigenin] (0.833333 µM)
[1]
  morphology score: -0.0679
[2]
  SARS-CoV-2 infection rate: 108% (inactive)

## CC[N+]1(C)CCCC(OC(=O)C(O)(c2ccccc2)c2ccccc2)C1 (centres undefined) [pipenzolate] (10 µM)
[1]
  morphology score: 0.153
[2]
  SARS-CoV-2 infection rate: 98% (inactive)

## N#CCC(=O)c1ccccc1 (10 µM)
[1]
  morphology score: 0.0172
[2]
  SARS-CoV-2 infection rate: 112% (inactive)

## CN(C)CCOc1ccc(/C(=C(/CCCl)c2ccccc2)c2ccccc2)cc1 [Toremifene citrate] (10 µM)
[1]
  morphology score: 0.422
[2]
  SARS-CoV-2 infection rate: 77% (inactive)

## C#CC[C@H](c1nc2cc(Cl)ccc2c(=O)n1Nc1ccccc1)N(CCCN)C(=O)c1cccc(Cl)c1F (0.833333 µM)
[1]
  morphology score: -0.0173
[2]
  SARS-CoV-2 infection rate: 112% (inactive)

## O=C(NO)c1cnc(N2CCN(S(=O)(=O)c3ccc4ccccc4c3)CC2)nc1 (10 µM)
[1]
  morphology score: -0.145
[2]
  SARS-CoV-2 infection rate: 115% (inactive)

## COc1ccc2cc(OCC3(C(=O)O)CN(C(=O)c4ccc(F)cc4)C3)ccc2c1 (10 µM)
[1]
  morphology score: 0.0418
[2]
  SARS-CoV-2 infection rate: 110% (inactive)

## COC(=O)C[C@](O)(CCC(C)(C)O)C(=O)O[C@@H]1C(OC)=C[C@]23CCCN2CCc2cc4c(cc2[C@H]13)OCO4 [harringtonine] (10 µM)
[1]
  morphology score: 0.555
[2]
  SARS-CoV-2 infection rate: 49% (active)

## C=C(c1ccccc1OCc1cccc(Cl)c1)n1ccnc1 [croconazole] (10 µM)
[1]
  morphology score: 0.0614
[2]
  SARS-CoV-2 infection rate: 104% (inactive)

## O=C(O)CCCO (10 µM)
[1]
  morphology score: 0.0908
[2]
  SARS-CoV-2 infection rate: 104% (inactive)

## CCCCCCCCCCCCCCCCOc1nc2ccc(C)cc2c(=O)o1 [cetilistat] (10 µM)
[1]
  morphology score: -0.00505
[2]
  SARS-CoV-2 infection rate: 104% (inactive)

## O=C(c1cccc(Br)c1)N1CCC(N2CCCC2)CC1 (10 µM)
[1]
  morphology score: -0.00696
[2]
  SARS-CoV-2 infection rate: 106% (inactive)

## CCCCCCCC/C=C\CCCCCCCC(=O)N[C@@H](CO)Cc1ccc(O)cc1 (10 µM)
[1]
  morphology score: 0.123
[2]
  SARS-CoV-2 infection rate: 104% (inactive)

## CCCCc1ncc(/C=C(\Cc2cccs2)C(=O)O)n1Cc1ccc(C(=O)O)cc1 [eprosartan] (10 µM)
[1]
  morphology score: 0.0906
[2]
  SARS-CoV-2 infection rate: 106% (inactive)

## COCCc1ccc(OCC(O)CNC(C)C)cc1 (centres undefined) [metoprolol] (10 µM)
[1]
  morphology score: 0.0844
[2]
  SARS-CoV-2 infection rate: 101% (inactive)

## O=c1[nH]c(=O)n([C@H]2C[C@H](O)[C@@H](CO)O2)cc1F [floxuridine] (0.833333 µM)
[1]
  morphology score: -0.065
[2]
  SARS-CoV-2 infection rate: 99% (inactive)

## Nc1ccn([C@H]2CC[C@@H](CO)O2)c(=O)n1 [zalcitabine] (10 µM)
[1]
  morphology score: 0.0931
[2]
  SARS-CoV-2 infection rate: 104% (inactive)

## CCn1cc(C(=O)O)c(=O)c2cc(F)c(N3CCNCC3)nc21 [enoxacin] (10 µM)
[1]
  morphology score: 0.124
[2]
  SARS-CoV-2 infection rate: 105% (inactive)

## Cc1ccc2c(c1)[C@]13CCCC[C@@H]1[C@H](C2)N(C)CC3 [dimemorfan] (10 µM)
[1]
  morphology score: 0.368
[2]
  SARS-CoV-2 infection rate: 92.5% (inactive)

## Cc1ccc(NC(=O)Nc2cc(C(F)(F)F)ccc2F)cc1Nc1ccc2c(c1)NC(=O)/C2=C\c1ccc[nH]1 (10 µM)
[1]
  morphology score: 0.567
[2]
  SARS-CoV-2 infection rate: 51.5% (active)

## Oc1cccc2cccnc12 [oxyquinoline] (10 µM)
[1]
  morphology score: 0.202
[2]
  SARS-CoV-2 infection rate: 93.5% (inactive)

## CNCc1ccc(-c2cc(-c3nc(-c4ccc(S(=O)(=O)C(C)C)cc4)cnc3N)on2)cc1 (0.833333 µM)
[1]
  morphology score: 0.565
[2]
  SARS-CoV-2 infection rate: 52% (active)

## C[C@]1(Cn2ccnn2)[C@H](C(=O)O)N2C(=O)C[C@H]2S1(=O)=O [tazobactam] (10 µM)
[1]
  morphology score: 0.0668
[2]
  SARS-CoV-2 infection rate: 108% (inactive)

## CCCCCOc1ccc(-c2cc(-c3ccc(C(=O)N[C@H]4C[C@@H](O)[C@@H](O)NC(=O)[C@@H]5[C@@H](O)[C@@H](C)CN5C(=O)[C@H]([C@H](O)CC(N)=O)NC(=O)[C@H]([C@H](O)[C@@H](O)c5ccc(O)c(OS(=O)(=O)O)c5)NC(=O)[C@@H]5C[C@@H](O)CN5C(=O)[C@H]([C@@H](C)O)NC4=O)cc3)no2)cc1 [micafungin] (10 µM)
[1]
  morphology score: 0.0545
[2]
  SARS-CoV-2 infection rate: 94.5% (inactive)
